These results are taken from PubChem BioAssay (EPA / NIEHS).

Active and inactive are the calls of the source. How the source made its calls: active means hit-call score of the fitted dose curve at least 0.9, where 1 is the maximum; inactive means score below 0.9.

Test [1] in a line: ATG_CRE_CIS: Attagene CIS-FACTORIAL HepG2 Assay for human cAMP Responsive Element (CRE) binding protein 3 (AID 2282926). As to conditions: HepG2 CRE cis-reporter, Attagene multiplexed mRNA; actives raise or lower the signal. In outline: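 Liver-derived HepG2, transfected with a CRE-containing reporter panel, exposed 24 h; transcript levels sized and quantified by capillary electrophoresis of labelled amplicons; signal changes either way referenced to vehicle.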

Test [2] is described as follows: ATG_CMV_CIS: Attagene CIS-FACTORIAL HepG2 Assay for human CMV (Internal Marker) (AID 2282928).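 Further: endpoint acts as a background internal control marker rather than a target.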 As to conditions: HepG2 CMV promoter reporter, transcription factor profiling; actives raise or lower the signal. In outline: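 Bidirectional fits against DMSO are applied to reporter mRNA, read by RT-PCR with capillary electrophoresis, from HepG2 cells exposed 24 h. The endpoint serves as an internal CMV background marker within the cis-factorial reporter panel.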

The target in test [3] is Aryl hydrocarbon receptor (Homo sapiens) (UniProt P35869). As to the kind of experiment: ATG_Ahr_CIS: Attagene CIS-FACTORIAL HepG2 Assay for human Aryl Hydrocarbon Receptor (Ahr) (AID 2282930). As to conditions: HepG2 AhR cis-factorial reporter transcription; actives raise or lower the signal. In outline:
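Endogenous factor activity is tracked through cis-promoter reporter units transfected into HepG2 cells. Transcript levels at 24 h are read by fluorescent RT-PCR and capillary electrophoresis, with activity in either direction scored relative to DMSO.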

Test [4] is described as follows: ATG_AP_1_CIS: Attagene CIS-FACTORIAL HepG2 Assay for human Activator Protein 1 (AP-1) (AID 2282931). As to conditions: HepG2 Attagene cis-factorial AP-1 reporter mRNA; actives raise or lower the signal. In outline:
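Cis-regulated reporter units transiently expressed in HepG2 report endogenous transcription-factor activity. Signal: reporter mRNA at 24 h, via RT-PCR and fluorescent capillary electrophoresis. Endpoint derived by bidirectional fitting, DMSO as negative control.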

The nature of test [5]: ATG_AP_2_CIS: Attagene CIS-FACTORIAL HepG2 Assay for human Activator Protein 2 (AP-2) (AID 2282932). Conditions: HepG2 AP-2 cis-reporter, Attagene transcription factor profiling; actives raise or lower the signal. In outline:
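Liver-derived HepG2 line, cis-reporter system measuring endogenous factors; 24 h dosing; reporter mRNA detected by fluorescent RT-PCR and capillary electrophoresis.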

A short description of test [6]: ATG_BRE_CIS: Attagene CIS-FACTORIAL HepG2 Assay for human Bone Morphogenetic Protein (BMP) Response Element (BRE) (AID 2282933). Conditions: HepG2 BMP response element reporter, Attagene transcription factor profiling; actives raise or lower the signal. In outline:
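A HepG2 multiplex reporter system measured inducible reporter mRNA 24 h post-dosing. Detection: RT-PCR, 6-FAM primer extension, HpaI digestion, capillary electrophoresis. Activity fitted bidirectionally relative to DMSO.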

Test [7] concerns the target Retinoic acid receptor alpha (Homo sapiens) (UniProt P10276). Description: ATG_DR5_RAR_CIS: Attagene CIS-FACTORIAL HepG2 Assay for human Retinoic Acid Receptor Alpha (RARE), DR5 submotif (AID 2282934).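 On AC50: reporter responds to endogenous RAR alpha beta and gamma in HepG2 not RARA alone.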 As to conditions: HepG2 Attagene cis-factorial RARE DR5 reporter, mRNA; actives raise or lower the signal. In outline:
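After 24 h of chemical exposure, transiently transfected HepG2 cells were lysed for total RNA; the DR5-regulated reporter transcript was quantified via RT-PCR and capillary electrophoresis, with activity fitted bidirectionally against DMSO.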

In test [8] the target is Transcription factor E2F1 (Homo sapiens) (UniProt Q01094). As to the kind of experiment: ATG_E2F_CIS: Attagene CIS-FACTORIAL HepG2 Assay for human E2F Transcription Factor 1 (AID 2282935). As to conditions: HepG2 Attagene cis-reporter, E2F reporter RNA transcripts; actives raise or lower the signal. In outline:
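Liver-derived HepG2 cells expressing transfected promoter-driven reporter units received test chemical for 24 hours. Signal gains or losses were fitted bidirectionally against DMSO.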

Test [9] can be described thus: ATG_E_Box_CIS: Attagene CIS-FACTORIAL HepG2 Assay for human Enhancer Box (E-box) (AID 2282936). Conditions: HepG2 E-box cis-reporter transcription, actives raise or lower the signal. The procedure, abridged: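 In this cell-based setup, HepG2 cells bearing transfected promoter-driven reporter units were exposed to chemicals for 24 h; reporter transcripts were amplified, 6-FAM-labelled, cut with HpaI and sized by capillary electrophoresis.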

Test [10] addresses CCAAT/enhancer-binding protein beta (Homo sapiens) (UniProt P17676). As to the kind of experiment: ATG_C_EBP_CIS: Attagene CIS-FACTORIAL HepG2 Assay for human CCAAT/Enhancer Binding Protein (C/EBP) beta (AID 2282927). As to conditions: HepG2 Attagene cis-factorial transcription factor reporter; actives raise or lower the signal. In outline:
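HepG2, transient MRTU transfection, 24 h treatment. RT-PCR plus CE fluorescence; DMSO negative control, bidirectional fit.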

Test [11] in a line: ATG_DR4_LXR_CIS: Attagene CIS-FACTORIAL HepG2 Assay for human Liver X Receptor (LXR), DR4 submotif (AID 2282929). Conditions: HepG2 Attagene DR4 cis-reporter, mRNA transcription; actives raise or lower the signal. The procedure, abridged:
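DR4 cis-reporter in HepG2, 24 h exposure. Detection: RT-PCR, 6-FAM labelling, CE fragment analysis. Endpoint fitted bidirectionally, DMSO = baseline.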

Chain of Aryl hydrocarbon receptor (Homo sapiens) (P35869 whole entry, looked up): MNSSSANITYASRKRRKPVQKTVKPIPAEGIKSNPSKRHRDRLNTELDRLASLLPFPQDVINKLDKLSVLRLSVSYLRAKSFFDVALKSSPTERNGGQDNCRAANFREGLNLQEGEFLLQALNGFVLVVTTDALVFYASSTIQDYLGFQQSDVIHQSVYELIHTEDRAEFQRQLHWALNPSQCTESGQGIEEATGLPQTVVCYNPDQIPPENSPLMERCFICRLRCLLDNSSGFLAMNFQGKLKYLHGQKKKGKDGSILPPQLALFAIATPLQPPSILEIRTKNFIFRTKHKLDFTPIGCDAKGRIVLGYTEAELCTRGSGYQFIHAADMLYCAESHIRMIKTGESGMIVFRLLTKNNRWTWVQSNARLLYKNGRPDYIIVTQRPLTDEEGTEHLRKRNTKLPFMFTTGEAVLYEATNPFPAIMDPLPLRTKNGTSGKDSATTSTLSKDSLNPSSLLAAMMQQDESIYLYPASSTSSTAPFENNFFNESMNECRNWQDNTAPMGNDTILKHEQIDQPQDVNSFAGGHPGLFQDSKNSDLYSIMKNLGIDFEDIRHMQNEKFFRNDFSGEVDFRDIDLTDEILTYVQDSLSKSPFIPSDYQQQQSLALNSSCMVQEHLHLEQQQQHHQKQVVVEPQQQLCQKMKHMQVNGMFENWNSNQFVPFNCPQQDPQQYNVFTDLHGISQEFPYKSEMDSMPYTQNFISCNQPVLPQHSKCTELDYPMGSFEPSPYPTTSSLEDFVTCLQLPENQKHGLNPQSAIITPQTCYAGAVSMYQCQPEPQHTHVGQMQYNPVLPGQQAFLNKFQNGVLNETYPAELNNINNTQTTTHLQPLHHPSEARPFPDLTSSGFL
Chain of Transcription factor E2F1 (Homo sapiens) (Q01094 whole entry, looked up): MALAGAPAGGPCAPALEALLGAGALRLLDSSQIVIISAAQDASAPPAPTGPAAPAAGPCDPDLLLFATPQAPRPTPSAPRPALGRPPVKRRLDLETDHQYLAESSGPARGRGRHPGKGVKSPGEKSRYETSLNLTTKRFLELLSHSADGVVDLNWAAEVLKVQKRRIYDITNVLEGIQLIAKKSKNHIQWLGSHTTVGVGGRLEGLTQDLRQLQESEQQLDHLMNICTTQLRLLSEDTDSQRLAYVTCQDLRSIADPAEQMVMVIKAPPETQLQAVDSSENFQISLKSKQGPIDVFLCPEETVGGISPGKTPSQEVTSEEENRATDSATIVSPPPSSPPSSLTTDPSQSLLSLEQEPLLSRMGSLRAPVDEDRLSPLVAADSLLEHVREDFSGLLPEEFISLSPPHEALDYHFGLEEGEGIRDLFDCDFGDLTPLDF
Chain of Retinoic acid receptor alpha (Homo sapiens) (P10276 whole entry, looked up): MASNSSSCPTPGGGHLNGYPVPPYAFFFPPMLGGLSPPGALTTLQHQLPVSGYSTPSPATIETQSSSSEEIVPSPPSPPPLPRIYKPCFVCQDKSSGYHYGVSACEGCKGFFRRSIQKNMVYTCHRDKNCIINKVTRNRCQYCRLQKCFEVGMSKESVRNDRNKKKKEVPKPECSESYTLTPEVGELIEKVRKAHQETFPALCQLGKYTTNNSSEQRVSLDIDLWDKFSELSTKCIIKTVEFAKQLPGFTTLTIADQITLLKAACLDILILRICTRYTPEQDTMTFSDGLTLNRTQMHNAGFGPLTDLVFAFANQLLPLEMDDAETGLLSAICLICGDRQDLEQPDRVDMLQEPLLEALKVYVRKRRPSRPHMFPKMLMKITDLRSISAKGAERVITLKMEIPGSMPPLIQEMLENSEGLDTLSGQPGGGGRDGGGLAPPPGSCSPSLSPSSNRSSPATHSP
Chain of CCAAT/enhancer-binding protein beta (Homo sapiens) (P17676 whole entry, looked up): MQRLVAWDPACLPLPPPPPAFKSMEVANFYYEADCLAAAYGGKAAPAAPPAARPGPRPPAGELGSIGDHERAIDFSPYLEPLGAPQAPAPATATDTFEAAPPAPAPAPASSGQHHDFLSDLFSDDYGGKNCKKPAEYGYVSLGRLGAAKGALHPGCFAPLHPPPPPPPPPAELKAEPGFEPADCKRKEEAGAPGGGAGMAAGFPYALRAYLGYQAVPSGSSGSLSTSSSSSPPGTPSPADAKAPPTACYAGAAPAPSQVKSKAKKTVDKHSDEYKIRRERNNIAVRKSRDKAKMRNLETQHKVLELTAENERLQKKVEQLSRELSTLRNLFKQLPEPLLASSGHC

As for `OC[P+](CO)(CO)CO`, the outcome in test [1], in [2], in [3], in test [4], in test [5] and in [6] was inactive. The outcome in test [7], in [8] and in test [9] was inactive.

With `CCCCCCCCCCBr`, the call in test [1], in test [10], in test [3], in [4], in test [6] and in test [7] was inactive. Besides, the call in test [8] and in test [9] was inactive. The half-maximal activity concentration (AC50) in test [2] is 163 µM (active).

As to `CN(N=O)C(N)=O`, the outcome in test [1], in [2], in test [11], in [3], in test [4] and in test [5] was inactive. Also, the call in [6], in test [7], in test [8] and in [9] was inactive.

As to `N#Cc1ccccc1N`, the compound was classed as inactive in test [1], in test [2], in [11], in test [4], in test [6] and in [7]. Besides, the compound was called inactive in test [8] and in test [9]. Also, the AC50 in test [3] is 33.2 µM (active).

`OCC(c1ccc(Cl)cc1)c1ccc(Cl)cc1`: the compound was called inactive in [1], in [3], in test [5], in test [6], in test [7] and in [8]. The outcome in [9] was inactive. For the same compound, the AC50 in [2] is 45.2 µM (active); in [11], 50.2 µM (active); in test [4], 51.6 µM (active).

Turning to `CCCCN(CCCC)C(=S)S`, the compound was called inactive in test [1], in [3], in test [5] and in [8]. Further, the concentration at half-maximal activity (AC50) in test [2] is 162 µM (active); in [11], 100 µM (active); in test [4], 171 µM (active); in test [6], 146 µM (active); in [7], 100 µM (active); in [9], 130 µM (active).

On to `O=C(NC(=O)c1c(F)cccc1F)Nc1cc(Cl)c(Oc2ncc(C(F)(F)F)cc2Cl)c(Cl)c1`, for which the outcome in test [1], in test [2], in test [3], in test [4], in [5] and in test [6] was inactive. The outcome in [7], in test [8] and in test [9] was inactive. The AC50 in test [11] is 4.57 µM (active).

`O=C(O)CC(O)(CC(=O)O)C(=O)O`: the compound was classed as inactive in test [1], in [2], in test [11], in [3], in test [4] and in test [6]. Moreover, the compound was classed as inactive in test [8] and in [9].

Consider `N#Cc1ccncc1`, for which the compound was called inactive in test [1], in test [10], in test [2], in [3], in test [4] and in [6]. Also, the compound was called inactive in [8] and in [9].

Consider `BrCCCCBr`, for which the compound was called inactive in test [1], in test [2], in [11], in test [3], in test [4] and in test [5]. Also, the outcome in test [6], in test [7], in test [8] and in [9] was inactive.

Regarding `C1CCC(C2CCCCC2)CC1`, the compound was classed as inactive in test [1], in test [10], in [3], in test [4], in test [6] and in test [7]. Besides, the compound was classed as inactive in test [8] and in test [9]. The AC50 in test [2] is 86.2 µM (active).

As for `O=CCCl`, the AC50 in [1] was 24.7 µM (active); in [2], 60.9 µM (active); in test [11], 68.5 µM (active); in test [3], 84.7 µM (active); in [4], 165 µM (active); in test [9] it was 183 µM (active). Further, the compound was called inactive in test [5], in [6], in test [7] and in test [8].

Turning to `Cl[C@H]1OCCO[C@@H]1Cl`, the compound was called inactive in [1], in [2], in [11], in test [3], in [4] and in [5]. Moreover, the call in [6], in [7], in [8] and in [9] was inactive.

With `CC(O)(CS(=O)(=O)c1ccc(F)cc1)C(=O)Nc1ccc(C#N)c(C(F)(F)F)c1` (configuration not stated), the outcome in [10], in test [2], in test [11], in test [3], in test [4] and in test [5] was inactive. Besides, the result in test [8] and in [9] was inactive. The AC50 in test [6] is 98.5 µM (active).

In the case of `Cc1ccc(CCl)cc1`, the compound was called inactive in test [1], in [2], in [3], in [4], in test [6] and in test [7]. In addition, the result in test [8] and in [9] was inactive.

As for `O=C(O)COc1ccc(Cl)cc1`, the compound was called inactive in test [2], in test [11], in test [3], in [5], in test [6] and in test [7]. For the same compound, the result in test [9] was inactive.

For `O=C(NC(=O)c1c(F)cccc1F)Nc1cc(Cl)c(F)c(Cl)c1F`, the outcome in test [10], in [2], in test [3], in [4], in [6] and in test [7] was inactive. Further, the call in test [8] and in [9] was inactive. The AC50 in test [11] was 0.512 µM (active).

Take `CN(CCCC(O)c1cccnc1)N=O` (configuration not stated): the outcome in test [10], in [2], in [11], in [3], in [4] and in test [5] was inactive. Also, the compound was classed as inactive in test [6], in [8] and in test [9].

In the case of `Cc1cccc(C)c1NC(=O)CN1CCCC1=O`, the outcome in [2], in test [11], in [3], in test [4], in [6] and in test [8] was inactive. In addition, the outcome in [9] was inactive.

Regarding `Clc1cnc(Oc2ccc(Oc3ncc(Cl)cc3Cl)cc2)c(Cl)c1`, the outcome in [10], in [2], in [11], in [4], in test [5] and in test [6] was inactive. Moreover, the result in test [7] and in test [9] was inactive. Besides, the half-maximal activity concentration (AC50) in test [3] was 5.93 µM (active).

On to `CC(C)(C#N)N=NC(C)(C)C#N`, for which the result in test [10], in test [2], in [11], in [3], in test [5] and in [6] was inactive. Also, the outcome in test [8] and in test [9] was inactive.

Take `CCOP(=S)(OCC)SCS(=O)(=O)C(C)(C)C`: the outcome in test [10], in test [2], in [3], in test [4], in test [5] and in test [6] was inactive. The outcome in test [7], in test [8] and in test [9] was inactive.

As for `CC(=O)CN(CC(C)=O)N=O`, the result in [10], in [2], in [11], in test [3], in [4] and in test [5] was inactive. Also, the compound was classed as inactive in test [6], in test [7], in test [8] and in test [9].
